The values below come from ChEMBL document CHEMBL4513216, “Probing the Open Global Health Chemical Diversity Library for Multistage-Active Starting Points for Next-Generation Antimalarials” (ACS Infect Dis, 2020).

The whole screen tested about 69,000 compounds, of which about 8,600 (12%) showed an effect of 50% or more. The sample as a whole holds a higher share of strong results than the screen did.

The subject of this experiment is Plasmodium berghei. The experiment in a line: Screen against P. berghei liver stage (PbLuc), transformed with Luciferase, at 10uM. The class given is functional, HepG2. The conditions noted are these: tested at 10 uM.
For `Cc1nnc(CN2C[C@H](NC(=O)C3CCOCC3)[C@@H](C(C)C)C2)s1`, the INHIBITION is given as 90.2%. Consider `Cc1nnc(SCc2ccccn2)s1`, for which the INHIBITION is reported as 44.1%. Take `Cc1nn(C)cc1C1=NS(=O)(=O)N(C)C(C(=O)Nc2ccc(Br)cc2)=C1`: the INHIBITION came out at 82.4%.

On to `COc1ccc(Nc2nc(N)c(C(C)=O)s2)cc1Cl`, for which the INHIBITION is 17.6%. For `Cc1cnc(C)c(N2CCCC(C/C=C/c3ccccc3)(C(=O)O)C2)n1` (stereo not given), the INHIBITION is listed as 27.9%. Under `CCn1cc(Cl)c(C(=O)NCc2cnn(C)c2)n1` stands 3.46%.

`Cc1cc(CN2CC[C@H]3C[C@@H](c4nc(C5CC5)cs4)O[C@@H]3C2)no1`: the INHIBITION is recorded as 68.4%.

In the case of `Cc1nn(C)c(N2CCOCC2)c1CNC1CCc2cc(F)ccc21` (stereo not given), the INHIBITION is 6%. Take `O=C(c1ccccc1)N1CCO[C@@H]2CN(c3cnccn3)C[C@@H]2C1`: the INHIBITION came out at 37.9%. `O=c1[nH]c2ncccc2n1C1CCCC1`: the INHIBITION is 9%. For the molecule `Cc1ccnc(OC[C@@]23CCO[C@@H]2CCN(S(C)(=O)=O)C3)n1`, the INHIBITION turned out to be 57.1%. For `CS(=O)(=O)NC1CCN(Cc2coc(-c3ccc(Cl)cc3)n2)CC1`, the INHIBITION amounted to 79.5%. Consider `CC1=CCN(C(=O)Nc2ccccc2N2CCOC2=O)CC1`, for which the INHIBITION was found to be 32.5%. Take `Cc1cc2[nH]c(=O)oc2cc1S(=O)(=O)N1C[C@@H](N(C)C)[C@H](C(C)C)C1`: the INHIBITION turned out to be 26.5%. For the molecule `CN(C)c1nccc(-c2c[nH][nH]c2=O)n1`, the INHIBITION was determined as 42.6%. Turning to `C=c1ccoc1=C1NN=C(CNC2CCCN(c3cccnn3)C2)O1` (stereo not given), the INHIBITION came out at 56.05%. As for `CCc1nc(C2CCCN2CC(=O)N2CCc3ccccc32)no1` (stereo not given), the INHIBITION stood at 23.5%.

On to `O=C(NCC1CC1)C1CCC2(CCN(C(=O)c3cccs3)CC2)O1` (stereo not given), for which the INHIBITION amounted to -14.7%. As to `COc1cccc2c1CCCCN2C(=O)c1oc(C)nc1C`, the INHIBITION amounted to 53.7%. To `CC(C)n1ccnc1CN1C(=O)OC[C@@H]1c1ccccc1` belongs 42.6%; to `Cc1cnc(C(=O)N2CCCN(c3nc(C)cs3)CC2)cn1`, -5.25%; to `Cc1cnn(C2CCCN(C(=O)c3cn(-c4ccccc4)nc3C)C2)c1` (stereo not given), -42.3%. `CCC(CNC(=O)c1ccc(=O)[nH]n1)N1CCc2ccccc2C1` (stereo not given): the INHIBITION is 28.5%. As for `CCOC(=O)N(C)C1CCN(Cc2cnc3ccccn23)CC1`, the INHIBITION came to 8.12%. Regarding `CN(Cc1cccs1)C(=O)c1ccc(=O)n(C)c1`, the INHIBITION worked out at 53.3%.

Take `Cc1noc([C@@]23CCO[C@@H]2CCN(C(=O)c2cc(C)c(C)s2)C3)n1`: the INHIBITION stood at 57.1%.

Turning to `CS(=O)(=O)NC[C@]1(O)CCN(C(=O)Cc2cccs2)C[C@H]1O`, the INHIBITION was found to be -8.12%.

Turning to `Cc1ncsc1CCN(C)C(=O)CN1CCCCCC1=O`, the INHIBITION is 30.8%.

Consider `Cc1nn(C)c(N(C)C)c1CNCc1ccccc1Cn1ccnc1`, for which the INHIBITION is reported as 27.6%. As for `COc1cc(C2SCC(=O)Nc3ccsc32)cc(OC)c1O` (stereo not given), the INHIBITION was determined as 43.7%. Under `CC(=O)N1CCC(c2nccnc2Nc2cnccn2)CC1` stands -21.6%. To `O=C(c1[nH]nc(C2CC2)c1Cl)N1CCN(C2CC2)CC1` belongs 8.13%; to `CC(C)NC(=O)N1CCC2(CC(=O)N(c3ccccc3)C2)C1` (stereo not given), 28.4%.

Turning to `Cc1cccc(NC2CCN(C(=O)Nc3ccccn3)CC2)n1`, the INHIBITION was 28.8%. Under `Fc1ccc(Cc2cccc(C3CCN(C4CCOCC4)CC3)n2)cc1` stands 72.3%; under `CN(CCO)C1CCN(c2ncc3c(n2)CCN3c2ccccc2)CC1`, 22.3%; under `Cc1nc(-c2cn(CCN)nn2)n(-c2ccc(C(F)(F)F)cc2)n1`, 76.8%. Take `CC1CCN(C(=O)C2(Cc3cc(C4CCOC4)no3)CCNCC2)CC1` (stereo not given): the INHIBITION is reported as 32.3%. For the molecule `CCC1(CC)CC(=O)N(CC(O)c2ccc(F)cc2)C1=O` (stereo not given), the INHIBITION worked out at -15%.

For `Cc1csc([C@@H]2C[C@@H]3CCN(C(=O)c4ccnnc4)C[C@H]3O2)n1`, the INHIBITION is reported as -19%. `NC(=O)CN1CC(O)c2ccccc2S1(=O)=O` (stereo not given): the INHIBITION was determined as 37.4%. As for `CN(Cc1cccc(-n2cccn2)c1)Cc1cccs1`, the INHIBITION worked out at -29%. Turning to `COc1ccsc1C(=O)NC1CCN(c2cccc(F)c2)CC1`, the INHIBITION was 84.1%. Take `CC(C)c1nnc2n1CCN(C(=O)c1cc3cc(F)ccc3[nH]1)C2`: the INHIBITION is listed as 45.7%. Regarding `Cc1cc(CN(C)C(=O)CN2CC3(CCNCC3)OC2=O)no1`, the INHIBITION is on record as -20.7%. Take `Cc1noc([C@@H]2C[C@@H]3CCN(CC4CCOCC4)C[C@H]3O2)n1`: the INHIBITION is given as -23.4%. For the molecule `CC(Cn1cccn1)NCc1csc2c1CCCC2` (stereo not given), the INHIBITION is 46.6%. Under `COc1cccc(-c2cnc(CNC(C)(C)c3nc(C)cs3)o2)c1` stands -16%. As for `c1ccn2c(C3CCCN(c4ncnc5c4CCNC5)C3)nnc2c1` (stereo not given), the INHIBITION was determined as -20.8%. Take `CCOCCCn1c(NC(=O)c2scnc2C)nc2ccccc21`: the INHIBITION worked out at 69.8%. To `CC(=O)N1CC(=O)N(c2ccsc2)CC12CCN(Cc1ccoc1)C2` (stereo not given) belongs -3.58%; to `COCCNc1nc2c(c(N3CCn4nc(C)cc4C3)n1)CCNCC2`, 27.6%; to `c1csc(CN2CCn3c(Cn4cncn4)cnc3C2)n1`, 45.5%. Under `Cc1oncc1C(=O)NCc1cc(=O)n2c(n1)CN(CC(C)C)CCC2` stands 38.3%. For the molecule `CCC(=O)N1CCC2(C=C(C(=O)N(C)C)c3ccccc32)CC1`, the INHIBITION worked out at 53%. In the case of `CCc1nnc2n1CCN(C(=O)c1csc(-c3cnn(C)c3)n1)C2`, the INHIBITION is reported as 29.7%. For `COc1ccc2c(c1)C1(CCN(Cc3ccccn3)CC1)N(C)CC2`, the INHIBITION stood at -73.3%. As to `Cc1ncc(CN2CCCN(Cc3noc(C4CC4)n3)CC2)s1`, the INHIBITION turned out to be -36.1%.

As for `Cc1cnc(CN(Cc2ccccc2)CC2CCOCC2)cn1`, the INHIBITION is listed as 14.2%. Turning to `CCOCC1CN(CC2CC2)Cc2nn(CC3CC3)cc21` (stereo not given), the INHIBITION was found to be 29%. In the case of `CN(CCc1cccs1)C(=O)Nc1cnn(CC2CCCO2)c1` (stereo not given), the INHIBITION is recorded as 6.33%. Take `c1cncc(CCc2nc(C3CC3)nn2-c2ccc3c(c2)OCCO3)c1`: the INHIBITION turned out to be 50.1%. Take `CN(CC(=O)Nc1ccncc1)C1CCCN(c2cccnn2)C1` (stereo not given): the INHIBITION is reported as 4.52%. As to `CNC(=O)[C@@H]1C[C@@H](N)CN1c1nc(N2CCCC2)nc(C)c1C`, the INHIBITION is 45.3%. Take `CN(CC(=O)NC(C)(C)C)C(=O)C1CC(c2cccc(F)c2)=NO1` (stereo not given): the INHIBITION is given as -29.1%. For `CN1CCN([C@@H]2CCN(CC3=Cc4cc(Cl)ccc4OC3)C[C@H]2O)CC1`, the INHIBITION worked out at 62.4%. Take `COC(=O)C(C)(C)NC(=O)C1CC(=O)N(C)C1` (stereo not given): the INHIBITION is listed as 35.1%.

With `COC(C)c1cccc(NC(=O)N(CCC#N)Cc2ccccn2)c1` (stereo not given), the INHIBITION is listed as 27.8%.

With `CCOCC1CN(C(=O)c2ccncn2)Cc2cnn(CC)c21` (stereo not given), the INHIBITION was 35.7%.

With `CCn1nccc1CNC(=O)NC1CCCCC1`, the INHIBITION is listed as 26.8%.
